Measurements taken from PubChem BioAssay (NCI).
Compounds without any hit were thinned out: in the full panel of roughly 83,000, 20% have a hit.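 Cell lines were cultured in 96-well plates, exposed to a single compound concentration, and assessed for percent growth 48 hours later.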 Values without a mark were called inactive. Active and inactive are the calls of the source. The calls were made as follows: active = growth percent below 10; inactive = the rest.

What was measured:
Experiment in all cases: NCI-60 one-dose screen, 48 h (100 = growth as untreated, 0 = no growth, -100 = all killed)
Conditions in all cases: 10 µM unless noted
[1] = tested on: SR leukemia
[2] = tested on: RPMI-8226 leukemia
[3] = tested on: OVCAR-8 ovarian
[4] = tested on: OVCAR-5 ovarian
[5] = tested on: OVCAR-4 ovarian
[6] = tested on: SK-OV-3 ovarian
[7] = tested on: IGROV1 ovarian
[8] = tested on: OVCAR-3 ovarian
[9] = tested on: HS 578T breast
[10] = tested on: NCI/ADR-RES ovarian

Structure (SMILES): c1csc(C2=NN3C(C2)c2ccccc2OC3c2ccncc2)c1 (centres undefined)
- growth [1]: 100%
- growth [2]: 92.8%
- growth [3]: 96.1%
- growth [4]: 108%
- growth [5]: 90.9%
- growth [6]: 93.8%
- growth [7]: 76.1%
- growth [8]: 98.9%
- growth [9]: 87.2%
- growth [10]: 98.4%

Structure (SMILES): O=[N+]([O-])c1ccc2c(c1)Cc1cc(F)ccc1-2
- growth [1]: 103%
- growth [2]: 89.3%
- growth [3]: 103%
- growth [4]: 96.6%
- growth [5]: 91.7%
- growth [6]: 99.1%
- growth [7]: 105%
- growth [8]: 113%
- growth [9]: 95.6%

Structure (SMILES): O=C1C=CC(=O)N1c1ccc2c(c1)Cc1cc(F)ccc1-2
- growth [1]: 70.6%
- growth [2]: 28.2%
- growth [3]: 99.4%
- growth [4]: 93.5%
- growth [5]: 83.3%
- growth [6]: 103%
- growth [7]: 94%
- growth [8]: 115%
- growth [9]: 97.8%
- growth [10]: 105%

Structure (SMILES): CC1=C[C@H]2c3c(c(O)c(O)c4oc5cc(O)ccc5c(=O)c34)[C@H](c3cc(O)c(O)c4oc5cc(O)ccc5c(=O)c34)[C@H]2C(C)(C)C1
- growth [1]: 24.6%
- growth [2]: 29.5%
- growth [3]: 25.4%
- growth [4]: 59.1%
- growth [5]: 56%
- growth [6]: 59.7%
- growth [7]: 21.4%
- growth [8]: 46.4%
- growth [9]: 22.4%
- growth [10]: 101%

Structure (SMILES): COc1ccc(-c2nc(SCC(=O)Nc3ccc(C(=O)/C=C/c4ccc(Cl)cc4)cc3)[nH]c(=O)c2C#N)cc1
- growth [1]: 72.3%
- growth [2]: 98.3%
- growth [3]: 106%
- growth [4]: 109%
- growth [5]: 99.8%
- growth [6]: 96.2%
- growth [7]: 111%
- growth [8]: 101%
- growth [9]: 81.3%

Structure (SMILES): Cc1cc(N2CCN(c3ccnc4cc(Cl)ccc34)CC2)nc(NC2CCCCC2)n1
- growth [1]: -24% (active)
- growth [2]: -37.5% (active)
- growth [3]: 60.3%
- growth [4]: 66.8%
- growth [5]: 33.2%
- growth [6]: 56.3%
- growth [7]: 18.6%
- growth [8]: 38.2%
- growth [9]: 57.9%

Structure (SMILES): NC1=C(Cl)C(=O)c2ccc(S(N)(=O)=O)cc2C1=O
- growth [1]: 2.63% (active)
- growth [2]: -0.705% (active)
- growth [3]: -53.9% (active)
- growth [4]: -87.7% (active)
- growth [5]: -100% (active)
- growth [6]: -45.3% (active)
- growth [7]: -85.5% (active)
- growth [8]: -95.5% (active)
- growth [9]: -21% (active)

Structure (SMILES): COc1cccc(C2=NN3C(C2)c2cc(Br)cc(OC)c2OC32CCN(Cc3ccccc3)CC2)c1 (centres undefined)
- growth [1]: 111%
- growth [2]: 107%
- growth [3]: 104%
- growth [4]: 105%
- growth [5]: 90.8%
- growth [6]: 106%
- growth [7]: 98.6%
- growth [8]: 105%
- growth [9]: 94.7%

Structure (SMILES): CC[N+](CC)=c1sc2c(s1)C(c1ccc(Cl)cc1)Oc1ccc(Cl)cc1-2 (centres undefined)
- growth [1]: 14.8%
- growth [2]: -31.4% (active)
- growth [3]: 10.7%
- growth [4]: 15.1%
- growth [5]: 9.29% (active)
- growth [6]: -6.15% (active)
- growth [7]: 9.22% (active)
- growth [8]: 1.97% (active)
- growth [9]: 18.3%
- growth [10]: 88.9%

Structure (SMILES): COc1cc2c(cc1O)CC[C@@H]1[C@@H]2CC[C@]2(C)[C@@H](OCCCN(C)C)CC[C@@H]12
- growth [1]: -36.2% (active)
- growth [2]: -32.9% (active)
- growth [3]: -34.2% (active)
- growth [4]: 2.83% (active)
- growth [5]: -15% (active)
- growth [6]: -59.1% (active)
- growth [7]: -35.2% (active)
- growth [8]: -55.5% (active)
- growth [9]: -38.2% (active)

Structure (SMILES): COc1cc(-c2nc3ccccc3[nH]2)ccc1OCc1nnc(-c2ccc(CC(C)C)cc2)o1
- growth [1]: 80.2%
- growth [2]: 83%
- growth [3]: 92.2%
- growth [4]: 114%
- growth [5]: 90.9%
- growth [6]: 99.1%
- growth [7]: 92.3%
- growth [8]: 95.2%
- growth [9]: 87.4%
- growth [10]: 89.8%

Structure (SMILES): CCCOc1cc2ccccc2cc1C(=O)Nc1nc(NC)c2c(ccc3nccc32)[nH]1
- growth [1]: -49.3% (active)
- growth [2]: -46% (active)
- growth [3]: -33.2% (active)
- growth [4]: -61.4% (active)
- growth [5]: -58.5% (active)
- growth [6]: -86.9% (active)
- growth [7]: -67.2% (active)
- growth [8]: -76% (active)
- growth [9]: -56.3% (active)
- growth [10]: -17% (active)

Structure (SMILES): CCOc1ccc(-n2nc(C(=O)Nc3cc(OC)c(OC)c(OC)c3)nc2-c2cc(OC)c(OC)c(OC)c2)cc1
- growth [1]: 40.7%
- growth [2]: 55.7%
- growth [3]: 74%
- growth [4]: 102%
- growth [5]: 68.1%
- growth [6]: 99.7%
- growth [7]: 90.8%
- growth [8]: 86.9%
- growth [9]: 65.6%
- growth [10]: 85.8%

Structure (SMILES): CCC([N+](=O)[O-])S(=O)(=O)c1ccc(C)cc1 (centres undefined)
- growth [1]: 113%
- growth [2]: 106%
- growth [3]: 95.3%
- growth [4]: 88.2%
- growth [5]: 93.6%
- growth [6]: 108%
- growth [7]: 103%
- growth [8]: 150%
- growth [9]: 129%
- growth [10]: 92.3%
